Epigenetic derep: derepresses silenced GFP reporter in murine cells | hit rate 0.2% among 280,000 | Potency, µM (top dose mostly 53.9 µM), without a hit: at the top dose GFP activation, hits mostly activators | murine LDR cells, GFP reporter derepression, 30 h; active means well fitted activation curve with a large enough effect; further: potency means the concentration at half of the fitted maximal effect; % of control where 0% means no effect; nearly all actives have a fitted effect of over 60% in size
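GFP-positive cell count by laser-scanning cytometry (objects 20–120 um) after 30 h, 37 C compound exposure of murine LDR cells; reporter is CMV-GFP integrated at a silenced locus, inducible by HDAC or DNMT inhibitors.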
D1 antag: blocks dopamine activation of the human D1 receptor; AID 504652; P21728; HEK293 TREx D1 cells, calcium flux, dopamine EC80; hits give low values; activity change, negative = inhibition, % at 10 µM; hit rate 3.2% among 360,000; in the data active means activity change below about -30%; further: on the % scale 0 is the no-effect control and ±100 the full control effect
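HEK293 T-REx cells expressing inducible, force-coupled D1 receptor; no-wash Ca dye, 30–90 min RT. Cmpd → 180 s read at 1 Hz → EC80 DA → 180 s read.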
TRHR ag: TRH receptor (human) agonism | TRHR cells, calcium flux fluo-8, FDSS agonist mode | activation, % at 2 µM | P34981 | hit rate 0.18% among 360,000; further: 0% is about no effect
Target sequence (P34981 whole entry, looked up): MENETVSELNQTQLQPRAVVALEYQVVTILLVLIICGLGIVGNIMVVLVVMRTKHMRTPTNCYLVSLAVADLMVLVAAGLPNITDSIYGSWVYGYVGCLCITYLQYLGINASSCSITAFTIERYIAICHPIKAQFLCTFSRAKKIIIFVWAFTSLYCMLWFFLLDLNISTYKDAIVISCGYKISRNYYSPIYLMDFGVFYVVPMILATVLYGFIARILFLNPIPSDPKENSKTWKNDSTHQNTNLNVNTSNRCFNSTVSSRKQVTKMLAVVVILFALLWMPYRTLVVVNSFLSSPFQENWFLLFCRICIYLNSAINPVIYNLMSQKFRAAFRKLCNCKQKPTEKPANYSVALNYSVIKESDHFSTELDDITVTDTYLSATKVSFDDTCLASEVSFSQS
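Agonist-mode FDSS calcium read (Ex 480/Em 530, 1 s cycles) in 1536-well TRHR cells with fluo-8 dye, after 10-cycle baseline and 23 nL compound addition; TRH at EC20 (10 nM final) added afterwards for the enhancer phase.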
D1 potentiator: potentiators of human D1 dopamine receptor; HEK293 TREx D1 cells, calcium flux, dopamine EC20 potentiation; AID 504651; potentiation, % at 10 µM; P21728; hit rate 0.036% among 360,000; in the data active means potentiation above about 30%; further: 0% is about no effect
TRHR PAM: allosterically enhances the human TRH receptor; TRHR cells, fluo-8 calcium fluorescence, EC20 TRH enhancement; hit rate 0.66% among 360,000; P34981; enhancement, % at 2 µM; in the data active means enhancement above about 30%; further: 0% is about no effect
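TRHR-expressing cells loaded with fluo-8 calcium dye were read kinetically (ex 480/em 530) during compound addition, then stimulated with an EC20 of TRH (10 nM final). Enhancement of the Gq-mediated intracellular calcium response was scored.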
D1 agonist: agonists of human D1 dopamine receptor. P21728. HEK293 T-REx D1 cells, calcium flux, agonist mode. activation, % at 2 µM. hit rate 1% among 360,000. AID 504660; further: 0% is about no effect
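Inducible HEK293 T-REx D1 cells, force-coupled to calcium signalling, were plated at 4000 cells/well with tetracycline and held overnight at 30 C. After no-wash calcium dye loading, compound-evoked calcium rise over 180 s flagged agonists.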
* = called active by the depositor. Compounds with a hit are over-represented: about 4.6% of the library has one in this group of screens. Unless noted, no stated cut-off is given here; in the data, active means activation above about 30%; inactive means the rest.

For Cc1ccc(-n2nc3c(=O)n(C(C)C(=O)NCc4ccc(OC(C)C)cc4)nc(C)c3c2C)cc1 (centres undefined) the results were Epigenetic derep 7%, D1 antag -6, TRHR ag -1, D1 potentiator 0, TRHR PAM -12 and D1 agonist 1.
`COc1ccc(S(=O)(=O)Nc2cc(Cl)ccc2-n2cncn2)cc1` gave D1 antag -62*, TRHR ag 1, D1 potentiator -1, TRHR PAM 6 and D1 agonist 0.
COCCn1c(SCC(=O)c2ccc(C)cc2C)nc2cc(C(=O)NC3CCCC3)ccc2c1=O was read as Epigenetic derep 5%, D1 antag 2, TRHR ag 1, D1 potentiator -3, TRHR PAM -3 and D1 agonist 4.
For Cc1ccc(C)c(N2CCN(C(=O)c3ccc4[nH]c(C)c(C)c4c3)CC2)c1 the results were Epigenetic derep -5%, D1 antag -33*, TRHR ag 0, D1 potentiator -4, TRHR PAM 23 and D1 agonist 0.
Screening O=C(Oc1ccc(O)cc1)C12CC3CC(CC(C3)C1)C2 returned Epigenetic derep -1%, D1 antag -8, TRHR ag 9, D1 potentiator 21, TRHR PAM -3 and D1 agonist 41*.
`CCC(NC(=O)Cc1c(C)c2ccc(OC)c(C)c2oc1=O)C(=O)NC(Cc1ccc(Cl)cc1)C(=O)O` (centres undefined) gave D1 antag 21, TRHR ag 0, D1 potentiator 0, TRHR PAM 9 and D1 agonist 2.
`COc1ccc2nc(-c3ccccc3)cc(OC)c2c1` gave Epigenetic derep 2%, D1 antag -60*, TRHR ag 0, D1 potentiator -6, TRHR PAM 6 and D1 agonist 1.
CC1C/C(=N/O)C(C)CN1 (centres undefined) was read as Epigenetic derep -2%, D1 antag 11, TRHR ag 1, D1 potentiator 3, TRHR PAM 34* and D1 agonist 2.
For COc1c(CC=C(C)C)cc(C2CC(=O)c3c(O)cc(O)cc3O2)cc1CC=C(C)C (centres undefined) the results were Epigenetic derep 8%, D1 antag -13, TRHR ag 0, D1 potentiator -8, TRHR PAM 33* and D1 agonist 3.
`CCOC(=O)CCN1CCN(C(=O)c2ccc(-n3c(=O)c(=O)[nH]c4ccccc43)cc2)CC1` gave Epigenetic derep -4%.
For CCC(=O)N1CCc2cc(S(=O)(=O)NC(C(=O)NCCc3cccc(C)c3)C(C)C)ccc21 (centres undefined) the results were Epigenetic derep 15%, D1 antag -62*, TRHR ag -1, D1 potentiator -2, TRHR PAM -2 and D1 agonist 0.
For COCCCNC(=O)Cn1c(=O)n(-c2ccc(C)cc2)c(=O)c2c1c1cc(C)ccc1n2C the results were Epigenetic derep -1%, D1 antag 9, TRHR ag 0, D1 potentiator -1, TRHR PAM -5 and D1 agonist -1.
Screening CCOCCCn1c(SCC(=O)Nc2ccc(OC)cc2OC)nc2ccccc2c1=O returned Epigenetic derep 0%, D1 antag 14, TRHR ag 0, D1 potentiator 3, TRHR PAM 20 and D1 agonist -2.
Screening O=C(Cn1cnc2c(nnn2-c2ccccc2)c1=O)NCc1ccc(F)cc1 returned Epigenetic derep -1%, D1 antag -60*, TRHR ag -1, D1 potentiator -4, TRHR PAM -1 and D1 agonist 1.
COc1ccc(N/C=C/c2nc(SC)nnc2C)cc1 was read as Epigenetic derep 0%, D1 antag 1, TRHR ag 9, D1 potentiator -1, TRHR PAM -1 and D1 agonist 22.
Screening COc1cc(C(=O)Nc2ccc3nc(N4CCOCC4)sc3c2)cc(OC)c1OC returned D1 antag -22, TRHR ag 1, D1 potentiator 4, TRHR PAM 11 and D1 agonist 1.
Screening Clc1ccccc1CNCCCSc1nnnn1-c1ccccc1 returned Epigenetic derep -3%, D1 antag 1, TRHR ag 0, D1 potentiator -1, TRHR PAM -1 and D1 agonist 31*.

Bioassay records as filed in PubChem BioAssay.
